Data reported in PubChem BioAssay AID1159580 (chemical genetic matrix, 2015).
The whole screen tested about 5,500 compounds, of which about 2,000 (36%) were called active. About 18% were inconclusive and are not listed. Cut-off read from the data, not from the text of the source: active = normalized growth mostly below about 0.91 (no sharp cut-off); inconclusive = no clear call, values can overlap the other calls; inactive = mostly above about 0.92. This is one part of the list.

Test: chemical genetic growth profiling, strain panel (AID 1159580);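 note: tested at 20 µM; growth read once vehicle control cultures reached saturation at 30 °C; 1 = growth at the plate median or of vehicle wells; lower values mean less growth of the strain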
Details: S. cerevisiae deletion strains, growth OD

Measured: normalized growth

O=C(O)CCCCCCCC(O)C(O)CCCCCCO (stereo not given)
inactive: locus YHR030C, strain SLT2, stronger effect = lower value 1.02 | locus YHR079C, strain IRE1, stronger effect = lower value 1.01 | locus YJL095W, strain BCK1, stronger effect = lower value 1 | locus YJR066W, strain TOR1, stronger effect = lower value 0.935 | locus YLR113W, strain HOG1, stronger effect = lower value 0.987 | locus YNL183C, strain NPR1, stronger effect = lower value 0.954 | locus YOR231W, strain MKK1, stronger effect = lower value 0.991 | locus YPL256C, strain CLN2, stronger effect = lower value 1.01

Cn1cnc2c(NCc3ccccc3)nc(NCCO)nc21
inactive: locus YAL013W, strain DEP1, stronger effect = lower value 0.989 | locus YAL040C, strain CLN3, stronger effect = lower value 1.08 | locus YCL061C, strain MRC1 (second series), stronger effect = lower value 0.99 | locus YDR150W, strain NUM1, stronger effect = lower value 0.998 | locus YDR363W, strain ESC2, stronger effect = lower value 1.01 | locus YER002W, strain NOP16, stronger effect = lower value 1.05 | locus YGR078C, strain PAC10, stronger effect = lower value 0.988 | locus YGR229C, strain SMI1, stronger effect = lower value 0.991 | locus YJR075W, strain HOC1, stronger effect = lower value 0.981 | locus YMR263W, strain SAP30, stronger effect = lower value 0.984 | locus YMR307W, strain GAS1, stronger effect = lower value 1 | locus YNL175C, strain NOP13, stronger effect = lower value 1 | locus YNL197C, strain WHI3, stronger effect = lower value 0.982 | locus YNL224C, strain SQS1, stronger effect = lower value 1 | locus YNL322C, strain KRE1, stronger effect = lower value 0.992 | locus YOR083W, strain WHI5 (second series), stronger effect = lower value 0.988 | locus YPL055C, strain LGE1, stronger effect = lower value 1
